# Measurements reported in PubChem BioAssay (NCI).
# About 83,000 compounds went through this panel and 20% of them were active in at least one assay; those are over-represented in the sample as a whole.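 Testing used 96-well plates and a 48-hour single-concentration exposure. Example: -40 means 40% of the starting cells died.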 Values without a mark were called inactive. Calls of active or inactive are those of the source. Rule for the calls: active = growth percent below 10; inactive = the rest.
# Test system: MDA-MB-435 melanoma
# Assay: NCI-60 one-dose screen, 48 h (100 = growth as untreated, 0 = no growth, -100 = all killed)
# Conditions: 10 µM unless noted
row,SMILES,growth
1,Cc1cc(S(=O)(=O)/N=C(\N)n2nc(C)c(C)c2C)c(SCc2ccccc2)cc1Cl,27%
2,CS(=O)(=O)Nc1cncc(-c2ccc3ncnc(Nc4cncc(Cl)c4)c3c2)c1,103%
3,CC(C)(Sc1cc(C(C)(C)C)c(OC(=O)CCCC(=O)O)c(C(C)(C)C)c1)Sc1cc(C(C)(C)C)c(OC(=O)CCCC(=O)O)c(C(C)(C)C)c1,27.8%
4,COc1cc2c(c(OC)c1OC)CCC(c1cccc(NC(=O)c3ccc(Br)cc3)c1)O2 (stereo not drawn),69.1%
5,COc1ccc(CNc2c3ccccc3nc3ccccc23)cc1,40.2%
6,N#CSc1c[nH]c2cccc(/C=C/C(=O)/C=C(/C=C/c3cccc4[nH]cc(SC#N)c34)OB(F)F)c12,-74.7% (active)
7,CC1=NC2=Nn3c(c4cnn(-c5ccccc5)c4n/c3=N\N)NN2C(c2ccccc2)=C1,92.3%
8,COc1ccc(\C=N/N=C(N)/C(N)=N\N=C/c2ccc(OC)cc2)cc1,107%
9,NC(=O)c1cccc(-n2ccc3cc(NC(=O)c4ccc(N5CCOCC5)c(C(F)(F)F)c4)ccc32)n1,71.3%
10,COc1ccc(-c2nc3cc(C(=O)NCc4ccccc4)ccc3n2C2CCCCC2)cc1,81.7%
11,CN(C)CC(C)(C)C(=O)/C=C/c1ccccc1,-35.9% [25 µM] (active)
12,C=CCn1c(SCC(=O)Nc2ccc(C(=O)/C=C/c3ccc(Cl)cc3)cc2)nnc1-c1ccc(Br)cc1,26.9%
13,Cc1cn(-c2cc(NC(=O)c3cccc(C#Cc4cccc5[nH]nc(N)c45)c3)cc(C(F)(F)F)c2)cn1,36.1%
